Measured values published in PubChem BioAssay.
For some assays here: Entries with a potency or affinity are not part of this list. The source made the active and inactive calls. Unless noted, how the calls were made is not given here.

How the values were obtained:
[1] = antimalarial activity against Dd2 strain (AID 2302;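 active means growth inhibition above 50% at the single 2 µM test dose, taken to imply half-maximal potency below 2 µM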;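 further: 0% = DMSO untreated growth and 100% = chloroquine plus artemisinin killed control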); conditions: P. falciparum Dd2 in RBCs, LDH growth readout, 72 h; at 2 µM; stronger effect = higher value
[2] = HepG2 cytotoxicity, primary screen, cytotoxicity control for P. falciparum antimalarial project, cell-based, ATP luminescence (AID 2303;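 active means inhibition above 50%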;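 further: 0% = DMSO wells and 100% = digitonin-killed cells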); conditions: HepG2 viability, 24-48 h, at 10 µM, stronger effect = higher value
[3] = target: L-lactate dehydrogenase (Plasmodium falciparum (isolate CDC / Honduras)) (UniProt Q27743); assay: PfLDH activity inhibition – cell lysate, 3D7 strain, counter-screen for P. falciparum growth inhibition project (AID 2304);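 further: 0% = vehicle and 100% = reference inhibitor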; conditions: P. falciparum 3D7 crude extract, LDH APAD/NBT absorbance; at 2 µM; stronger effect = higher value
L-lactate dehydrogenase (Plasmodium falciparum (isolate CDC / Honduras)), sequence (Q27743 whole entry, looked up): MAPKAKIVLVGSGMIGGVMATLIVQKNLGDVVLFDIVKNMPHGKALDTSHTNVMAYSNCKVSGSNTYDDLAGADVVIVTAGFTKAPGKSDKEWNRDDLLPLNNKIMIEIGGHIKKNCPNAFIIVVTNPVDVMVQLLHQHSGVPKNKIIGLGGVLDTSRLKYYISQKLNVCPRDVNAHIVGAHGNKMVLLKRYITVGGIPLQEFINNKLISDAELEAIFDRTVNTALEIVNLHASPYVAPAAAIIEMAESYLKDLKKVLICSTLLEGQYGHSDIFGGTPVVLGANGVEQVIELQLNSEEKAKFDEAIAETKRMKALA

[4] = inhibition of 3D7 malaria parasite growth – strain 3D7 (AID 2306);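 further: 0% = DMSO wells and 100% = chloroquine plus artemisinin control wells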; conditions: P. falciparum 3D7 erythrocytic growth, LDH absorbance, 72 h; at 2 µM; stronger effect = higher value
[5] = target: Calcium-dependent protein kinase 1 (Plasmodium falciparum (isolate 3D7)) (UniProt P62344); assay: PfCDPK1 kinase inhibitors, biochemical, TCAMS library (AID 1159585; cut-off not given, nearly all actives have IC50 up to about 0.98 µM;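 further: inhibitors leave more ATP so luminescence rises with inhibition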); conditions: recombinant PfCDPK1, Kinase-Glo ATP depletion luminescence
Calcium-dependent protein kinase 1 (Plasmodium falciparum (isolate 3D7)), sequence (P62344 whole entry, looked up): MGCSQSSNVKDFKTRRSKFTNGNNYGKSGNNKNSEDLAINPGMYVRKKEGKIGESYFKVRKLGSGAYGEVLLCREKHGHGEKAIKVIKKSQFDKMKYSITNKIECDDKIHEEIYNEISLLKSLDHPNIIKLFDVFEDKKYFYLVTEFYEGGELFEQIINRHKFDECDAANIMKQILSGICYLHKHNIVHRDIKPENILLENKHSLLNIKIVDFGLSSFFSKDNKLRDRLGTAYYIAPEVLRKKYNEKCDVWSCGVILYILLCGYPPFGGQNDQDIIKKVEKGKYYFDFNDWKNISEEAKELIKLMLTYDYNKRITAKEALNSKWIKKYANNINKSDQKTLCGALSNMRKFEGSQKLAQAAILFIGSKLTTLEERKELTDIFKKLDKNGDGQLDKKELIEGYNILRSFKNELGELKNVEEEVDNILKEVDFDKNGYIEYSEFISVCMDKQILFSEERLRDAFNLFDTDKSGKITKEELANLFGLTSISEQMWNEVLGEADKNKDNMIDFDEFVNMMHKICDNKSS

[6] = target: Plasmodium falciparum protein kinase 6 (PK6, PF3D7_1337100) (UniProt Q8IDW1); assay: PfPK6 kinase inhibitors, biochemical, TCAMS library (AID 1159586); conditions: recombinant PfPK6, Kinase-Glo ATP depletion luminescence
Plasmodium falciparum protein kinase 6 (PK6, PF3D7_1337100), sequence (Q8IDW1 1-305): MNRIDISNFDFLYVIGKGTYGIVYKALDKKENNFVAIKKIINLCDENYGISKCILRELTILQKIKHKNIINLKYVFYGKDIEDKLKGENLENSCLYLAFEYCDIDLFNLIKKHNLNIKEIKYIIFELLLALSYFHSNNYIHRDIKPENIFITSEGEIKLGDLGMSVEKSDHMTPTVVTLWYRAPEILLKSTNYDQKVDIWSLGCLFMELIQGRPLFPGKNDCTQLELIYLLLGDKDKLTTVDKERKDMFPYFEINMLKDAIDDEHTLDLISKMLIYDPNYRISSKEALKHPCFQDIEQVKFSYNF

[7] = target: Protein kinase 7 (PK7), Plasmodium falciparum 3D7 (PF3D7_0213400) (UniProt Q7YTF7); assay: inhibition of Plasmodium PK7 catalytic activity – biochemical, TCAMS antimalarial set, Kinase-Glo luminescence (AID 1159587); conditions: recombinant PfPK7, Kinase-Glo ATP depletion luminescence
Protein kinase 7 (PK7), Plasmodium falciparum 3D7 (PF3D7_0213400), sequence (Q7YTF7 1-343): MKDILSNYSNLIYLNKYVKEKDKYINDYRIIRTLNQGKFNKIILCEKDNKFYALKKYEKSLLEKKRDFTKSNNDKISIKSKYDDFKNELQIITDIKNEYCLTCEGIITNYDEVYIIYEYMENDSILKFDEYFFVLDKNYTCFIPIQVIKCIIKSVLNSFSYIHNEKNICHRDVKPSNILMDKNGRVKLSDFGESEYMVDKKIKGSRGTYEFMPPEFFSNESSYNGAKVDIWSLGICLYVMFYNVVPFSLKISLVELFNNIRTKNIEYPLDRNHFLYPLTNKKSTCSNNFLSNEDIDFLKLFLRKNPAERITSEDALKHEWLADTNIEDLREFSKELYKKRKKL

[8] = target: Calcium-dependent protein kinase 4 (Plasmodium falciparum (isolate 3D7)) (UniProt Q8IBS5); assay: PfCDPK4 kinase inhibitors, biochemical, TCAMS library (AID 1159588; cut-off not given, nearly all actives have IC50 up to about 0.91 µM); conditions: recombinant PfCDPK4, Kinase-Glo ATP depletion luminescence
Calcium-dependent protein kinase 4 (Plasmodium falciparum (isolate 3D7)), sequence (Q8IBS5 whole entry, looked up): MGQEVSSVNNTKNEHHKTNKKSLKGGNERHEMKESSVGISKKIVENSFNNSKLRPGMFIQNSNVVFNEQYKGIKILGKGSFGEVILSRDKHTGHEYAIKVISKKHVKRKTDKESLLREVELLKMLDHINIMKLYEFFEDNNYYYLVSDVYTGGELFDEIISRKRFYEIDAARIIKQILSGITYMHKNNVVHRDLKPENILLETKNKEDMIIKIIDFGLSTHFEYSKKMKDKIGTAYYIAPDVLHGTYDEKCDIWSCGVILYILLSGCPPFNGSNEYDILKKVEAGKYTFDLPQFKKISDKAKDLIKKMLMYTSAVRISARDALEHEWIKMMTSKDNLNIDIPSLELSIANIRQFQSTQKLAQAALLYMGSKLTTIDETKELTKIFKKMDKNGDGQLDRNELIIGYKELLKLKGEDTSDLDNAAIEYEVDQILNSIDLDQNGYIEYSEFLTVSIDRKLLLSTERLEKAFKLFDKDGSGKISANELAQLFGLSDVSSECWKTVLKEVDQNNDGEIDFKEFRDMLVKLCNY

Cn1nc(-c2ccc(CN[C@@H]3CCc4ccc(O)cc43)cc2)c2cnc(NC3CCCC3)nc21
inactive: growth inhibition [1] 8% | inhibition [2] 12% | inhibition [3] 0% | outcome [5] | outcome [6] | outcome [7] | outcome [8]
active: growth inhibition [4] 97%

COc1ccc(CNc2nccc3ccc(-c4ccc5nccn5c4)cc23)cc1
active: growth inhibition [4] 95%
inactive: growth inhibition [1] 47% | inhibition [2] 17% | inhibition [3] -4% | outcome [5] | outcome [6] | outcome [7] | outcome [8]

c1cncc(CCNCc2ccc(-c3ccc(-c4nc5ccccc5[nH]4)s3)cc2)c1
active: growth inhibition [1] 99% | growth inhibition [4] 101%
inactive: inhibition [2] 35% | inhibition [3] -3% | outcome [5] | outcome [6] | outcome [7] | outcome [8]

O=C(Cn1c(CCc2cccc(F)c2F)nc(=O)c2cccnc21)N(Cc1ccc(-c2ccc(C(F)(F)F)cc2)cc1)C1CCN(C2CCOCC2)CC1
active: growth inhibition [1] 67% | inhibition [2] 100% | growth inhibition [4] 94%
inactive: inhibition [3] 1% | outcome [5] | outcome [6] | outcome [7] | outcome [8]

N=C1c2ccccc2CN1CC(=O)c1ccc(Cl)c(Cl)c1
inactive: growth inhibition [1] 16% | inhibition [2] 1% | inhibition [3] 0% | outcome [5] | outcome [6] | outcome [7] | outcome [8]
active: growth inhibition [4] 98%

CC(C)(C)c1ccccc1SC1=C(O)CC2(CCNCC2)OC1=O
inactive: growth inhibition [1] -4% | inhibition [2] 0% | inhibition [3] 2% | outcome [5] | outcome [6] | outcome [7] | outcome [8]
active: growth inhibition [4] 99%

CNS(=O)(=O)c1ccc2c(c1)nc(C1CCN(CC3CCC(NC(=O)/C=C/c4ccc(Cl)c(Cl)c4)CC3)CC1)n2C (configuration not stated)
active: growth inhibition [1] 96% | growth inhibition [4] 102%
inactive: inhibition [2] 5% | inhibition [3] -2% | outcome [5] | outcome [6] | outcome [7] | outcome [8]

Oc1ccc(CCNCCCCNCCc2ccc(Cl)cc2)cc1O
inactive: growth inhibition [1] -1% | inhibition [2] 33% | inhibition [3] -1% | outcome [5] | outcome [6] | outcome [7] | outcome [8]
active: growth inhibition [4] 94%

Cc1cc(NC(c2ccc(Cl)cc2)c2ccc3cccnc3c2O)no1 (configuration not stated)
inactive: growth inhibition [1] 26% | inhibition [3] 5% | outcome [5] | outcome [6] | outcome [7] | outcome [8]
active: inhibition [2] 50% | growth inhibition [4] 88%

O=C(NCc1ccccc1)c1nn(CCCN2CCC(N3CCCC3)CC2)cc1-c1ccc(Cl)c(Cl)c1
active: growth inhibition [1] 89% | growth inhibition [4] 103%
inactive: inhibition [2] 29% | inhibition [3] 0% | outcome [5] | outcome [6] | outcome [7] | outcome [8]

O=C(/C=C/c1ccc(Cl)c(Cl)c1)N1CCC(C(O)CN2CCC(c3c[nH]c4ccccc34)CC2)CC1 (configuration not stated)
active: growth inhibition [4] 99%
inactive: growth inhibition [1] 46% | inhibition [2] 14% | inhibition [3] -4% | outcome [5] | outcome [6] | outcome [7] | outcome [8]

O=[N+]([O-])c1ccc(N2CCCN(C(=S)Nc3ccc(F)cc3Br)CC2)nc1
inactive: inhibition [2] 4% | inhibition [3] -3% | outcome [5] | outcome [6] | outcome [7] | outcome [8]
active: growth inhibition [1] 99% | growth inhibition [4] 100%

O=C1C(=Cc2cc(Cc3ccccc3)ccc2O)SC(=S)N1Cc1ccccc1
active: growth inhibition [1] 53% | growth inhibition [4] 98%
inactive: inhibition [2] 16% | inhibition [3] -2% | outcome [5] | outcome [6] | outcome [7] | outcome [8]

O=C(Nc1cccc(CN2CCCN(Cc3cccnc3)CC2)c1)c1cc2ccccc2s1
active: growth inhibition [4] 92%
inactive: growth inhibition [1] 28% | inhibition [2] 15% | inhibition [3] 1% | outcome [5] | outcome [6] | outcome [7] | outcome [8]

O=C(C=Cc1ccc(Cl)c(Cl)c1)NCCCCCN1CCC(CCNS(=O)(=O)c2ccc(Br)cc2)CC1
active: inhibition [2] 58% | growth inhibition [4] 91%
inactive: growth inhibition [1] -1% | inhibition [3] 5% | outcome [5] | outcome [6] | outcome [7] | outcome [8]

COc1ccc(Nc2nccc(N3CCC(NC(=O)C(C)c4ccc(Cl)cc4)CC3)n2)cc1 (configuration not stated)
active: growth inhibition [1] 52% | growth inhibition [4] 94%
inactive: inhibition [2] 18% | inhibition [3] -2% | outcome [5] | outcome [6] | outcome [7] | outcome [8]

O=C(NC(=S)Nc1cc(C(F)(F)F)cc(C(F)(F)F)c1)c1ccc(Cl)cc1
active: growth inhibition [1] 99% | growth inhibition [4] 96%
inactive: inhibition [2] 31% | inhibition [3] 0% | outcome [5] | outcome [6] | outcome [7] | outcome [8]

Cc1cc(C2CCN(CCCCNC(=O)c3ccc(NC(=O)c4ccc(Cl)cc4)cc3)CC2)c(C)cc1OCc1nccn1C
active: growth inhibition [1] 98% | growth inhibition [4] 100%
inactive: inhibition [2] 18% | inhibition [3] -2% | outcome [5] | outcome [6] | outcome [7] | outcome [8]

Cc1ccccc1CCNC(=O)c1ccc(N2CCN(c3ccncc3)CC2)nc1
active: growth inhibition [4] 95%
inactive: growth inhibition [1] 20% | inhibition [2] 10% | inhibition [3] -3% | outcome [5] | outcome [6] | outcome [7] | outcome [8]
